Some of the results follow. Records with an inconclusive call do not appear. The source made the active and inactive calls. Rule as the data show it: active = inhibition above about 40%; inconclusive = no clear call, values can overlap the other calls; inactive = below about 18%.
These compounds were tested against Microtubule-associated protein tau (Homo sapiens) (UniProt P10636) (assay: Sedimentation Assay for Inhibitors of Tau Fibrillization). Conditions: recombinant tau K18 P301L (four-repeat tau fragment), sedimentation SDS-PAGE densitometry; at 100 µM; hits give high values.
Chain of Microtubule-associated protein tau (Homo sapiens) (P10636 561-689 P618L limits assumed): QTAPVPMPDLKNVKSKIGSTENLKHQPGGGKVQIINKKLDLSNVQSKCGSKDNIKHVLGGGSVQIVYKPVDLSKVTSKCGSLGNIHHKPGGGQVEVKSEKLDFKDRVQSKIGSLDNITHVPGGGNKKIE
Excerpt: NIH Molecular Libraries Probe Production Network [MLPCN] NIH Chemical Genomics Center [NCGC] MLPCN Grant: X01 MH083262-01 Assay Provider: Carlo Ballatore, University of Pennsylvania NCGC Assay Overview: The microtubule-associated protein tau is an abundant protein in the axons of neurons that stabilizes microtubules. With its ability to modulate microtubule dynamics, tau contributes directly or indirectly, to key structural and regulatory cellular functions. Particularly important is the influence tau exerts on axonal transport, which allows signaling molecules, trophic factors and other essential cellular constituents to travel along the axons. […] The ability of compounds to block tau fibrillization was assessed using a sedimentation assay. Unlike tau monomers, tau fibrils readily sediment upon centrifugation. Samples from the tau ThT confirmation assay treated with 100 uM compound (AID 1558) were centrifuged and the amount of tau present in the supernatant and pellet was determined. […]
NCGC Assay Protocol Summary: Human K18 P301L tau (15 uM) in assay buffer (20 uM heparin, 12.5 uM Thioflavine T, 100 mM sodium acetate pH 7) was centrifuged at 186,000 x g for 30 min and the supernatant removed from the pellet. Pellets were resuspended in a volume equal to the supernatant and equal amounts of supernatants and pellet were analyzed by SDS-PAGE using a 12.5% acrylamide gel. […]

Compound	inhibition
CCN(CC)c1ccc2oc(=O)c(C)nc2c1	59% (active)
CC(=O)Nc1sc(C)c2cnn(-c3ccccc3)c(=O)c12	5% (inactive)

— PubChem BioAssay AID1720 (National Center for Advancing Translational Sciences (NCATS), 2009)
